# In PubChem BioAssay AID1159580 (chemical genetic matrix, 2015):
# Several values for one entry are separate records, joined by “and”; a condition that tells them apart may be missing. Equal entries are not always repeated. The campaign covered roughly 5,500 compounds. About 2,000 (36%) were called active. Inconclusive results (about 18%) are left out. No stated cut-off is given here; in the data, active means normalized growth mostly below about 0.91 (no sharp cut-off); inconclusive means no clear call, values can overlap the other calls; inactive means mostly above about 0.92. This is one part of the list.
# Assay: chemical genetic growth profiling, strain panel (AID 1159580);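 further: tested at 20 µM; growth read once vehicle control cultures reached saturation at 30 °C; 1 = growth at the plate median or of vehicle wells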
# Details: S. cerevisiae deletion strains, growth OD
structure (smiles),measurement,setting,value
CC[C@@]1(O)C[C@H](O[C@H]2C[C@H](N(C)C)[C@H](O)[C@H](C)O2)c2c(cc3c(c2O)C(=O)c2c(O)ccc(O)c2C3=O)[C@H]1C(=O)OC,normalized growth,"locus YAL021C, strain ccr4, stronger effect = lower value",0.83 (active)
same,normalized growth,"locus YAL026C, strain drs2, stronger effect = lower value",0.813 (active)
same,normalized growth,"locus YAL030W, strain snc1, stronger effect = lower value",0.919 (active)
same,normalized growth,"locus YBL061C, strain skt5, stronger effect = lower value",0.875 (active)
same,normalized growth,"locus YBR009C, strain hhf1, stronger effect = lower value",0.924 (inactive)
same,normalized growth,"locus YBR021W, strain FUR4, stronger effect = lower value",0.143 (active)
same,normalized growth,"locus YBR023C, strain chs3, stronger effect = lower value",1.52 [resistant] (active)
same,normalized growth,"locus YBR171W, strain sec66, stronger effect = lower value",1.03 (inactive)
same,normalized growth,"locus YBR229C, strain ROT2, stronger effect = lower value",0.152 (active)
same,normalized growth,"locus YBR231C, strain swc5, stronger effect = lower value",0.794 (active)
same,normalized growth,"locus YBR279W, strain paf1, stronger effect = lower value",0.901 (active)
same,normalized growth,"locus YCL011C, strain gbp2, stronger effect = lower value",0.0988 (active)
same,normalized growth,"locus YCL016C, strain dcc1, stronger effect = lower value",0.893 (active)
same,normalized growth,"locus YCL029C, strain bik1, stronger effect = lower value",0.205 (active)
same,normalized growth,"locus YCL069W, strain vba3, stronger effect = lower value",0.948 (inactive)
same,normalized growth,"locus YCR088W, strain abp1, stronger effect = lower value",0.954 (inactive)
same,normalized growth,"locus YDL005C, strain med2, stronger effect = lower value",1.03 (inactive)
same,normalized growth,"locus YDL035C, strain GPR1, stronger effect = lower value",0.0755 (active)
same,normalized growth,"locus YDL040C, strain nat1, stronger effect = lower value",0.962 (inactive)
same,normalized growth,"locus YDL074C, strain BRE1, stronger effect = lower value",0.141 (active)
same,normalized growth,"locus YDL101C, strain DUN1, stronger effect = lower value",0.0945 (active)
same,normalized growth,"locus YDL134C, strain PPH21, stronger effect = lower value",0.0874 (active)
same,normalized growth,"locus YDL185W, strain tfp1, stronger effect = lower value",0.956 (inactive)
same,normalized growth,"locus YDL192W, strain arf1, stronger effect = lower value",0.106 (active)
same,normalized growth,"locus YDR001C, strain nth1, stronger effect = lower value",0.932 (inactive)
same,normalized growth,"locus YDR069C, strain doa4, stronger effect = lower value",0.68 (active)
same,normalized growth,"locus YDR101C, strain arx1, stronger effect = lower value",0.18 (active)
same,normalized growth,"locus YDR137W, strain rgp1, stronger effect = lower value",0.703 (active)
same,normalized growth,"locus YDR150W, strain NUM1, stronger effect = lower value",0.112 (active)
same,normalized growth,"locus YDR159W, strain sac3, stronger effect = lower value",0.906 (inactive)
same,normalized growth,"locus YDR162C, strain NBP2, stronger effect = lower value",0.0578 (active)
same,normalized growth,"locus YDR195W, strain ref2",1.05 (inactive)
same,normalized growth,"locus YDR297W, strain sur2, stronger effect = lower value",0.873 (active)
same,normalized growth,"locus YDR318W, strain mcm21, stronger effect = lower value",0.125 (active)
same,normalized growth,"locus YDR334W, strain swr1, stronger effect = lower value",0.816 (active)
same,normalized growth,"locus YDR335W, strain msn5, stronger effect = lower value",0.854 (active)
same,normalized growth,"locus YDR388W, stronger effect = lower value",0.0868 (active)
same,normalized growth,"locus YDR392W, strain spt3, stronger effect = lower value",0.823 (inactive)
same,normalized growth,"locus YDR502C, strain sam2, stronger effect = lower value",0.125 (active)
same,normalized growth,"locus YEL003W, strain gim4, stronger effect = lower value",0.942 (inactive)
same,normalized growth,"locus YEL037C, strain rad23, stronger effect = lower value",0.874 (active)
same,normalized growth,"locus YEL061C, strain CIN8 (second series), stronger effect = lower value",0.879 (active)
same,normalized growth,"locus YEL061C, strain CIN8, stronger effect = lower value",0.071 (active)
same,normalized growth,"locus YER015W, strain faa2, stronger effect = lower value",0.821 (active)
same,normalized growth,"locus YER016W, strain bim1, stronger effect = lower value",0.954 (inactive)
same,normalized growth,"locus YER110C, stronger effect = lower value",0.559 (active)
same,normalized growth,"locus YER111C, strain swi4, stronger effect = lower value",0.767 (active)
same,normalized growth,"locus YER155C, strain BEM2 (second series), stronger effect = lower value",0.848 (active)
same,normalized growth,"locus YER155C, strain BEM2, stronger effect = lower value",0.144 (active)
same,normalized growth,"locus YER167W, strain BCK2, stronger effect = lower value",0.0725 (active)
same,normalized growth,"locus YFR010W, strain ubp6, stronger effect = lower value",0.813 (active)
same,normalized growth,"locus YGL078C, strain dbp3, stronger effect = lower value",0.973 (inactive)
same,normalized growth,"locus YGL086W, strain mad1, stronger effect = lower value",0.281 (active)
same,normalized growth,"locus YGL167C, strain pmr1, stronger effect = lower value",0.955 (inactive)
same,normalized growth,"locus YGL173C, strain kem1, stronger effect = lower value",0.716 (active)
same,normalized growth,"locus YGL227W, strain vid30, stronger effect = lower value",1.02 (inactive)
same,normalized growth,"locus YGL240W, strain doc1, stronger effect = lower value",0.966 (inactive)
same,normalized growth,"locus YGL248W, strain PDE1, stronger effect = lower value",0.0787 (active)
same,normalized growth,"locus YGL253W, strain hxk2, stronger effect = lower value",0.86 (active)
same,normalized growth,"locus YGR078C, strain PAC10, stronger effect = lower value",0.0806 (active)
same,normalized growth,"locus YGR135W, strain pre9, stronger effect = lower value",0.0948 (active)
same,normalized growth,"locus YGR252W, strain gcn5, stronger effect = lower value",0.225 (active)
same,normalized growth,"locus YHR013C, strain ard1, stronger effect = lower value",0.935 (inactive)
same,normalized growth,"locus YHR027C, strain rpn1, stronger effect = lower value",0.812 (active)
same,normalized growth,"locus YHR030C, strain SLT2, stronger effect = lower value",0.113 (active) and 0.995 (inactive)
same,normalized growth,"locus YHR079C, strain IRE1 (second series), stronger effect = lower value",0.477 (active)
same,normalized growth,"locus YHR079C, strain IRE1, stronger effect = lower value",0.987 (inactive)
same,normalized growth,"locus YHR094C, strain hxt1, stronger effect = lower value",0.402 (active)
same,normalized growth,"locus YHR129C, strain ARP1, stronger effect = lower value",0.0918 (active)
same,normalized growth,"locus YHR142W, strain chs7, stronger effect = lower value",0.745 (active)
same,normalized growth,"locus YHR200W, strain rpn10, stronger effect = lower value",0.0997 (active)
same,normalized growth,"locus YIL066C, strain RNR3, stronger effect = lower value",0.073 (active)
same,normalized growth,"locus YIL073C, strain SPO22, stronger effect = lower value",0.134 (active)
same,normalized growth,"locus YIL125W, strain kgd1, stronger effect = lower value",0.959 (inactive)
same,normalized growth,"locus YIR030C, strain dcg1, stronger effect = lower value",0.179 (active)
same,normalized growth,"locus YJL092W, strain hpr5, stronger effect = lower value",0.905 (active)
same,normalized growth,"locus YJL095W, strain BCK1 (second series), stronger effect = lower value",0.877 (active)
same,normalized growth,"locus YJL095W, strain BCK1, stronger effect = lower value",0.121 (active) and 0.997 (inactive)
same,normalized growth,"locus YJL115W, strain asf1, stronger effect = lower value",0.947 (inactive)
same,normalized growth,"locus YJL129C, strain trk1, stronger effect = lower value",1.05 (inactive)
same,normalized growth,"locus YJL134W, strain LCB3, stronger effect = lower value",0.167 (active)
same,normalized growth,"locus YJL154C, strain vps35, stronger effect = lower value",0.929 (inactive)
same,normalized growth,"locus YJL164C, strain tpk1, stronger effect = lower value",0.832 (active)
same,normalized growth,"locus YJL166W, strain qcr8, stronger effect = lower value",0.875 (active)
same,normalized growth,"locus YJL168C, strain set2, stronger effect = lower value",0.272 (active)
same,normalized growth,"locus YJL187C, strain SWE1 (second series), stronger effect = lower value",0.0876 (active)
same,normalized growth,"locus YJR043C, strain POL32, stronger effect = lower value",0.113 (active)
